Reference: PubChem BioAssay AID651658 (Broad Institute, 2012)
Hit rate of the full screen: of about 340,000 compounds, about 5,100 (1.5%) were called active. This is one part of a sample in which actives are shown more often than they occur. Unmarked numbers belong to inactive results.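 Rule for the calls: active = mean Tm shift, scaled 0 neutral to 100 positive control, at about 1.3% or above, every replicate too (limit read from the data); inconclusive = no clear call, values can overlap the other calls; inactive = the rest.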

Molecular target: Fibroblast growth factor 22 (Homo sapiens) (UniProt Q9HCT0)
Assay: FGF22 ligand-induced thermal stabilization – biophysical, thermal shift, single point, FGF22 synaptogenesis inhibitor project, primary screen (AID 651658)
Details: recombinant FGF22 thermal shift, SYPRO orange fluorescence; at 9.99 µM; hits give high values; percent of sucrose octasulfate shift, DMSO zero

Sequence of Fibroblast growth factor 22 (Homo sapiens) (Q9HCT0 whole entry, looked up): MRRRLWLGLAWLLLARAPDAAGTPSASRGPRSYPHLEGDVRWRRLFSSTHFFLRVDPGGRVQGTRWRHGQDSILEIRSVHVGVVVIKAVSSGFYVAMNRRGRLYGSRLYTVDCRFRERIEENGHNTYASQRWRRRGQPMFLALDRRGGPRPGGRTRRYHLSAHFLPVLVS

SMILES | activity (Tm shift, normalised)
O=C(NNC(=O)c1ccc(Cl)cc1Cl)c1cccs1 | 43.3% (active)
O=C(OCc1cc(Cl)ccc1OC(F)F)c1cccnc1 | 43.6% (active)
O=C(CN(CC1CCCO1)C(=O)CNS(=O)(=O)c1ccc(F)cc1)NCc1ccco1 (stereo unspecified) | 43.2% (active)
Cc1ccc(C(=O)NNC(=O)CSc2nnc3ccccn23)cc1 | -0.076%
CN1C(=O)c2cc(NC(=O)c3cccc(F)c3)ccc2OC[C@@H]2O[C@H](CC(=O)N3CCc4ccccc4C3)CC[C@@H]21 | 1.53% (active)
Cc1nc(Cl)c(C#N)c2c1CCCC2 | -0.106%
O=C(c1ccncc1)N1CC2(C1)[C@@H](c1ccccc1)[C@H](CO)N2C(=O)c1ccncc1 | -0.088%
CC(C)NC(=O)N(C)C[C@H]1OCCCC[C@H](C)Oc2ccc(NC(=O)CCC(F)(F)F)cc2C(=O)N([C@@H](C)CO)C[C@@H]1C | -0.59%
O=C(NCC[C@@H]1CC[C@H](NC(=O)C2CC2)[C@H](CO)O1)c1cnccn1 | 0.118%
O=C(CN1CCOCC1)NC[C@@H]1N[C@@H](CO)[C@@H]1c1ccc(-c2ccccc2)cc1 | 0.456%
O=S(=O)(Oc1ccccc1C(=S)N1CCOCC1)c1ccc(Cl)cc1 | 0%
COc1ccccc1NC(=O)N1[C@H](C#N)[C@H](c2ccccc2)[C@H]1CO | 1.69% (active)
O=C(CN1C(=O)NC2(CCCC2)C1=O)NCC1CCCO1 (stereo unspecified) | 43.3% (active)
O=C(CN1C(=O)NC2(CCCC2)C1=O)Nc1cc(C(F)(F)F)ccc1N1CCOCC1 | 0.22%
Fc1ccc(-c2ccc(NCCN3CCOCC3)nn2)cc1 | -0.028%
CCCCn1c(N)c(N(CC)C(=O)/C=C/c2ccco2)c(=O)[nH]c1=O | 0.345%
Cc1cccc(C)c1NC(=O)C1(N(C(=O)c2ccccn2)c2ccc(O)cc2)CCCCC1 | 43% (active)
Cc1noc(C)c1S(=O)(=O)Nc1ccc2c(c1)CC(=O)N([C@@H](C)CO)C[C@@H](C)[C@H](CN(C)C)O2 | -0.289%
CC(C)c1cc(C(=O)NC2CCCCCC2)c2ccccc2n1 | -0.159%
O=C(Cc1ccncc1)N[C@H]1CC[C@H](CCn2cc(-c3ccccc3F)nn2)O[C@@H]1CO | 0.035%
O=C(c1cccnc1)N1CC(=O)N2[C@H](C1)[C@H](c1ccc(-c3ccccc3F)cc1)[C@@H]2CO | 0.042%
Cc1ccc(S(=O)(=O)N(C)C[C@@H]2Oc3ccc(NC(=O)c4ccncc4)cc3CC(=O)N([C@H](C)CO)C[C@H]2C)cc1 | -0.013%
Cc1c(CCO)sc[n+]1CC(=O)OC12CC3CC(CC(C3)C1)C2 | 1.45% (active)
O=C(Cc1ccncc1)N[C@@H]1CC[C@H](CCn2cc(-c3ccccc3F)nn2)O[C@H]1CO | 0.128%
COC(=O)C[C@@H]1CC[C@@H]2[C@H](COc3ccc(NC(=O)c4cccc(F)c4)cc3C(=O)N2C)O1 | -0.235%
COc1cccc(-c2ccc3c(c2)[C@H]2[C@H](CCN2C(=O)c2ccc(F)cc2)[C@@H](CO)N3)c1 | -0.166%

SMILES | activity (Tm shift, normalised)
COc1cccc(S(=O)(=O)N[C@@H]2CC[C@@H](CCNC(=O)Cc3ccncc3)O[C@H]2CO)c1 | 0.19%
Cc1ccc(S(=O)(=O)N(C)C[C@@H]2Oc3c(NC(=O)NC(C)C)cccc3C(=O)N([C@H](C)CO)C[C@H]2C)cc1 | 0.01%
CC(=O)c1c(-c2ccccc2)c2ccccc2[nH]c1=O | 43.2% (active)
O=C(NCc1cccnc1)C(=O)Nc1nc(-c2ccccc2)cs1 | 0.205%
Cc1ccc(NC(=O)C(=O)NCC2CCN(C(=O)c3cccc([N+](=O)[O-])c3)CC2)cc1 | 0.238%
CN(C)C(=O)C[C@@H]1CC[C@H]2[C@@H](COC[C@H](O)CN2C(=O)c2ccncc2)O1 | -0.192%
COc1cccc(-c2ccc3c(c2)O[C@H](CN(C)Cc2ccncc2)[C@H](C)CN([C@H](C)CO)S3(=O)=O)c1 | -0.104%
CCN(CC)S(=O)(=O)c1ccc(Cl)c(C(=O)NCCN2CCOCC2)c1 | -0.116%
C[C@@H]1CN([C@@H](C)CO)C(=O)c2cccc(NC(=O)Nc3ccc(C(F)(F)F)cc3)c2O[C@@H]1CN(C)S(=O)(=O)c1ccc(F)cc1 | -0.433%
CC(C)CC#Cc1cnc2c(c1)C(=O)N([C@H](C)CO)C[C@H](C)[C@@H](CN(C)Cc1ccccc1)O2 | 0.063%
CCCOc1ccc(-c2c(C(=O)N/N=C/c3ccco3)nnn2-c2nonc2N)cc1 | -0.098%
COc1ccccc1-c1cnc2c(c1)C(=O)N([C@@H](C)CO)C[C@H](C)[C@H](CN(C)C(=O)c1ccncc1)O2 | 0.396%
COC(=O)c1ccc(NC(=S)NN2CCOCC2)cc1 | 43.4% (active)
CCCNC(=O)C[C@@H]1C[C@H]2c3cc(NC(=O)Nc4ccccc4F)ccc3O[C@H]2[C@H](CO)O1 | -0.607%
COc1cccc(CNC(=O)C[C@@H]2CC[C@H]3[C@@H](COc4ccc(NC(=O)c5cccs5)cc4C(=O)N3C)O2)c1 | 0.125%
CC(C)NC(=O)Nc1ccc2c(c1)C(=O)N([C@@H](C)CO)C[C@H](C)[C@@H](CN(C)Cc1ccc(C(=O)O)cc1)OCCCC[C@H](C)O2 | 0.548%
O=[N+]([O-])c1ccc2c(c1)C(O)n1nc(-c3ccccc3)nc1S2 (stereo unspecified) | 0.035%
CC=Cc1ccc2n(c1=O)C[C@@H]1[C@@H](CO)[C@H](C(=O)N(C)C)[C@H]2N1CCc1ccccc1 (mixture of isomers) | -0.034%
Cc1ccccc1NC(=S)NNC(=O)c1cccc(Br)c1 | 43.6% (active)
CN(C)C(=O)C[C@@H]1CC[C@H]2[C@@H](COC[C@H](O)CN2S(=O)(=O)c2ccccc2)O1 | -0.015%
COc1ccccc1C(=O)Nn1cnnc1 | 0.115%
Cc1ccc(CN2CCN(Cc3cn(C)nc3-c3ccccc3)CC2CCO)o1 (stereo unspecified) | -0.412%
Cc1ccc(-c2ccc3c(c2)O[C@H](CN(C)C(=O)Nc2ccc(C(F)(F)F)cc2)[C@@H](C)CN([C@H](C)CO)S3(=O)=O)cc1 | 0.037%
CCC(=O)N(C)C[C@@H]1Oc2ncc(C#CCc3ccccc3)cc2C(=O)N([C@H](C)CO)C[C@H]1C | -0.313%
Cc1cc(C)n(-c2ccc(C(=O)O)cc2[N+](=O)[O-])n1 | 43.1% (active)
C[C@H]1CN([C@@H](C)CO)S(=O)(=O)c2ccc(C#Cc3cccnc3)cc2O[C@H]1CN(C)C(=O)CN(C)C | -0.747%

SMILES | activity (Tm shift, normalised)
CCCN(C)C[C@@H]1OCCCC[C@@H](C)Oc2ccc(NS(=O)(=O)c3c(C)noc3C)cc2C(=O)N([C@H](C)CO)C[C@@H]1C | -0.518%
CC(=O)N1[C@@H](CO)[C@@H](c2ccc(C3=CCCC3)cc2)C12CN(C(=O)C1CC1)C2 | -0.078%
Cc1cc(C)cc(OCC(=O)NNC(=O)CCN2C(=O)c3ccccc3C2=O)c1 | 43.2% (active)
COc1ccc(NC(=O)N(C)C[C@H]2Oc3cc(-c4ccncc4)ccc3S(=O)(=O)N([C@H](C)CO)C[C@H]2C)cc1 | 0.949%
CC(C)NC(=O)Nc1ccc2c(c1)C(=O)N([C@H](C)CO)C[C@H](C)[C@@H](CN(C)Cc1ccc3c(c1)OCO3)OCCCC[C@H](C)O2 | -0.249%
O=C(Nc1ccccc1Cl)N1CCN(c2ccc3nncn3n2)CC1 | 0.014%
Cn1cncc1COC(=O)c1ccc(Cl)cc1 | 0.094%
O=[N+]([O-])c1ccc(C=NN=Cc2ccc([N+](=O)[O-])cc2)cc1 | 0%
Cc1ccc(NC(=O)CSc2nnc(CNC(=O)c3ccccc3F)o2)cc1Cl | 0.074%
O=C(CC(=O)c1cccnc1)c1ccccc1 | -0.031%
O=C(CSCc1ccccc1)Nc1ccccc1 | -0.128%
CN1C(=O)CC(c2ccccc2)C1=O (stereo unspecified) | 0.006%
Cc1cc(C)cc(OCC(=O)NC(C)c2ccccc2)c1 (stereo unspecified) | 0.179%
O=C(C1CCOCC1)N1CC2(C1)[C@H](c1ccccc1)[C@H](CO)N2Cc1ccc(Cl)cc1 | -0.232%
CCN(CC)CCNC(=O)c1ccc(NS(=O)(=O)c2ccc3c(c2)OCCO3)cc1 | 42.9% (active)
COc1cccc(C2CC(c3ccccc3)=NN2S(=O)(=O)c2ccccc2)c1OC (stereo unspecified) | 44% (active)
O=C(COC(=O)CCc1c[nH]c2ccccc12)Nc1cccc(Cl)c1 | 0.175%
Fc1ccc(/C=N/n2c(COc3ccccc3)n[nH]c2=S)cc1 | 0.702%
COCC(=O)N1CC(=O)N2[C@H](CO)[C@@H](c3ccc(-c4ccccc4F)cc3)[C@H]2C1 | -0.341%
CCC(=O)Nc1ccc2c(c1)C(=O)N(C)C[C@H](OC)[C@H](C)CN(C(=O)c1ccccn1)[C@@H](C)CO2 | 0.116%
O=C(C[C@H]1CC[C@@H](NC(=O)Nc2ccc(F)cc2)[C@@H](CO)O1)NCCN1CCCC1 | -0.13%
O=C(Nc1cc(F)ccc1F)N[C@@H]1C=C[C@@H](CC(=O)N2CCc3ccccc3C2)O[C@@H]1CO | -0.137%
CCNC(=O)c1cc2c(c(-c3cccc(C4=CCCC4)c3)n1)[C@H](CCO)N([S@@](=O)C(C)(C)C)C2 | 0.297%
COc1ccc(NC(=O)N[C@H]2C=C[C@H](CC(=O)NCc3ccccn3)O[C@H]2CO)cc1 | 0.256%
